# The source made the active and inactive calls.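 Rule for the calls, unless noted: active = compounds killing one labelled cell type while sparing the other, by normalised counts and ratio limits, not self-fluorescent; inactive = the rest.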
# Experiments:
# [1] = target: 6-phosphogluconate dehydrogenase, decarboxylating (Homo sapiens) (UniProt P52209); test: 6PGD enzyme inhibitors, primary screen, biochemical, human, recombinant enzyme, NADPH absorbance (AID 1159550;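 active = at least 20% inhibition of 6-phosphogluconate dehydrogenase activity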); details: recombinant 6PGD, NADPH absorbance 341 nm; at 10 µM; stronger effect = higher value
# [2] = differential killing of epithelial or mesenchymal cells, primary screen, imaging, PC-3E GFP, TEM4-18 mCherry, co-culture (AID 1345086); details: imaging cell counts, at 1 µM; for red/green cell ratio (normalised): actives lie on both sides, counts scaled to control wells, 1 = unselective;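 for all read-outs here: cells exposed to compound for 72 h before imaging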;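 for red/green cell ratio (normalised): normalised mesenchymal count divided by normalised epithelial count so high means epithelial killing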
# [3] = target: Mitogen-activated protein kinase 7 (Homo sapiens) (UniProt Q13164); test: ERK5 transactivation activators in reporter cells, primary screen, cell-based, HTS (AID 1508626;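 active = luciferase signal above three times the same-plate solvent-only control wells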;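 note: luciferase driven by Gal4-ERK5 fusion binding five Gal4 sites before minimal TATA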); details: HeLa Gal4-ERK5 transactivation, 18 h, at 5 µM, stronger effect = higher value
# [4] = measured here: epithelial PC-3E GFP cell survival
# [5] = measured here: mesenchymal TEM4-18 mCherry cell survival
# Sequence of 6-phosphogluconate dehydrogenase, decarboxylating (Homo sapiens) (P52209 whole entry, looked up): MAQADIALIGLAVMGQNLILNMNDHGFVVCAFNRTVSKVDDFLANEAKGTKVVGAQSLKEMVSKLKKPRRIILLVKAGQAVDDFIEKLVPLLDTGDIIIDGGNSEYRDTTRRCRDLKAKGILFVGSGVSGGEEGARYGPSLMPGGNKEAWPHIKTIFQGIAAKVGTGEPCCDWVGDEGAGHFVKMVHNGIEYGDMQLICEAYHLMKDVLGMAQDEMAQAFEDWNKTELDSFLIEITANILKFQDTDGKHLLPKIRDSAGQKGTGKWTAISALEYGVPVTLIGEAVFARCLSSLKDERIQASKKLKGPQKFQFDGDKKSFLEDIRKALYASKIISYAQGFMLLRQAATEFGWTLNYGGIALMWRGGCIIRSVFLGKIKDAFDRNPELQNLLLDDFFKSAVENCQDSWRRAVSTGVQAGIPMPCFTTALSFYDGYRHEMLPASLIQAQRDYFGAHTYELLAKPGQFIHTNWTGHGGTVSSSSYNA
# Sequence of Mitogen-activated protein kinase 7 (Homo sapiens) (Q13164 whole entry, looked up, the tested form may be a part): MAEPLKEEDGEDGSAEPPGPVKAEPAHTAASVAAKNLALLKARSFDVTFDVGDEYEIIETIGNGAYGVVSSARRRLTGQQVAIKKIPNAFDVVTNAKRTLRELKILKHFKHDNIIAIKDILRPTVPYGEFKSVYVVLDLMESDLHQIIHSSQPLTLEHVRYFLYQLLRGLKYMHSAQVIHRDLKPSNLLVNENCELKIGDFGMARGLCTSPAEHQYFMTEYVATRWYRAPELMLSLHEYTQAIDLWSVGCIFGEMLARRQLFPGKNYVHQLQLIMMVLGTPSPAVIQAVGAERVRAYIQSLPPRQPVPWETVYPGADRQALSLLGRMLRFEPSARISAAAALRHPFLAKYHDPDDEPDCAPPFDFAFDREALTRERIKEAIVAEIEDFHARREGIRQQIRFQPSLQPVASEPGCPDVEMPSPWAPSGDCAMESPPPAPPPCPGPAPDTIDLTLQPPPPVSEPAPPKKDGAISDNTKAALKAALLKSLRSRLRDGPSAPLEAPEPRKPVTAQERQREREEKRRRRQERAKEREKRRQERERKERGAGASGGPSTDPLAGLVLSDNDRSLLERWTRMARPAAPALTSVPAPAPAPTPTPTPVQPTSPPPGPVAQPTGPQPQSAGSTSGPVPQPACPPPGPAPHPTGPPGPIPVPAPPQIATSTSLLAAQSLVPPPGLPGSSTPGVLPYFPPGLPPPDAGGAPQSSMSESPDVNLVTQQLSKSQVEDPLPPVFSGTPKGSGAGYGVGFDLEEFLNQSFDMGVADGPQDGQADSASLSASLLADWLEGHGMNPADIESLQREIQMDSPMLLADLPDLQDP
Structure (SMILES),inhibition [1],red/green cell ratio (normalised) [2],"normalised cell number [2, 4]","normalised cell number [2, 5]",luciferase signal [3]
O=C(/C=C/c1ccccc1)c1ccc(O)cc1,1.18% (inactive),1.04 (inactive),0.75,0.79,28 AU (inactive)
CC(=O)Oc1ccc2c(c1OC(C)=O)OCC1(O)Cc3c(cc(OC(C)=O)c(OC(C)=O)c3OC(C)=O)C21 (stereo not given),18.4% (inactive),0.84 (inactive),1.08,0.91,44 AU (inactive)
CC1=C2C(O)C(=O)OC3CC4C(C)(C)C(=O)C=C[C@]4(C)C(CC1)[C@]23C (stereo not given in full),-6.52% (inactive),1.05 (inactive),0.98,1.02,144 AU (active)
COc1cc(O)c(C(=O)c2ccccc2)cc1O,-3.44% (inactive),0.89 (inactive),1.31,1.17,48 AU (inactive)
COc1cc(-c2coc3cc(OC)c(OC)c(OC)c3c2=O)cc(OC)c1OC,12.5% (inactive),1.13 (inactive),0.98,1.1,100 AU (inactive)
CC1=CC2C(CC1=O)C(C)=CCC2C(C)C (stereo not given),2.64% (inactive),1.21 (inactive),1.06,1.28,24 AU (inactive)
C=C1C(N)CC2CC1C2(C)C (stereo not given),16.7% (inactive),1.05 (inactive),1.09,1.15,60 AU (inactive)
COc1c(CC(=O)c2cc3c(cc2O)OC(C)(C)C(O)C3)ccc2c1C=CC(C)(C)O2 (stereo not given),5.33% (inactive),0.66 (inactive),1.48,0.97,40 AU (inactive)
O=C(O)CCCN1C(=O)c2cccc3cccc(c23)C1=O,-3.59% (inactive),0.82 (inactive),1.29,1.06,48 AU (inactive)
COc1cc(O)ccc1C(C)=O,12.4% (inactive),0.96 (inactive),0.95,0.91,124 AU (inactive)
CC(=O)O[C@H]1CCC2(C)C3=C(CCC2C1(C)C)[C@]1(C)CCC(C(C)CCC=C(C)C)[C@@]1(C)CC3 (stereo not given in full),12.8% (inactive),0.97 (inactive),0.86,0.83,52 AU (inactive)
COC1=CC(=O)C(C(=O)c2ccccc2)=CC1=O,-0.278% (inactive),1.01 (inactive),1.01,1.03,72 AU (inactive)
COc1ccc2c(c1)O[C@@H]1COc3cc(OC)c(OC)cc3[C@@H]1C2=O,-2.95% (inactive),0.88 (inactive),0.9,0.79,68 AU (inactive)
Cc1cc(OC(=O)c2c(C)cc(O)cc2O)cc(O)c1C(=O)O,1.29% (inactive),0.82 (inactive),1.06,0.87,12 AU (inactive)
OC[C@H]1O[C@@H](n2cnc3c(NCc4ccco4)ncnc32)[C@H](O)[C@@H]1O,3.79% (inactive),1.48 (inactive),0.37,0.55,40 AU (inactive)
COc1cc(O)c2c(=O)cc(C)oc2c1CC=C(C)C,12.4% (inactive),1.22 (inactive),0.96,1.17,36 AU (inactive)
COc1cc(C)c(C(=O)Oc2cc(C)c(C(=O)O)c(O)c2C)c(OC)c1C,17.4% (inactive),1.11 (inactive),0.88,0.98,92 AU (inactive)
CCC(C)C(NC)C(=O)O (stereo not given),-6.91% (inactive),1.02 (inactive),1.08,1.11,68 AU (inactive)
CC1(C)CC2C1CCC1(C)OC1CCC2(C)O (stereo not given),19.1% (inactive),1.05 (inactive),0.98,1.02,620 AU (active)
COc1cccc(O)c1O,-0.395% (inactive),0.97 (inactive),0.99,0.96,52 AU (inactive)
C=CCCCCCCCCCCCC(O)CC(O)COC(C)=O (stereo not given) (tested in a mixture with another compound),4.12% (inactive),0.92 (inactive),1,0.92,36 AU (inactive)
C#CCCCCCCCCCCCC(O)CC(O)COC(C)=O (stereo not given),8.03% (inactive),0.83 (inactive),1.1,0.91,60 AU (inactive)
O=C(O)c1nc2cc(Cl)c(Cl)cc2[nH]c1=O,-11.6% (inactive),0.95 (inactive),1.19,1.12,36 AU (inactive)
Cc1cc(=O)oc2c(O)c(O)ccc12,-1.28% (inactive),1.02 (inactive),0.87,0.89,44 AU (inactive)
CC1=CCc2c(cc3oc(C)cc(=O)c3c2O)OC1,0.892% (inactive),1.1 (inactive),1.02,1.12,16 AU (inactive)
COc1cc(O)c(C(C)=O)c(OC)c1,0.271% (inactive),0.74 (inactive),1.02,0.75,8 AU (inactive)
